Inconclusive results are not listed. Entries that show only a call come without a potency. Unmarked numbers belong to inactive results. The source made the active and inactive calls. The call rests on the fitted dose curve; in most records, active means well fitted inhibition curve with a large enough effect in the repeat runs; inconclusive means weak or mixed curves; inactive means no such curve, though single readings can be large or run the other way.
Potency means the concentration at half of the fitted maximal effect.

In this assay the target is Cytochrome P450 2C9 (Homo sapiens) (UniProt P11712). The assay is described as follows: Cytochrome P450 Family 2 Subfamily C Member 9 (CYP2C9) small molecule antagonists: luciferase reporter qHTS assay (AID 1671198). Further: nearly all actives have a fitted effect of over 50% in size. Particulars: P450-Glo CYP2C9 enzyme assay, luciferin luminescence; series mostly up to 115 µM. An outline of the steps: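 CYP2C9 activity was measured with a P450-Glo proluciferin substrate. Enzyme–substrate mix was held with compound for 10 min at room temperature, then NADPH regeneration solution was added for 1 h at 37C. Luciferin product was read as luminescence.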
Cytochrome P450 2C9 (Homo sapiens), sequence (P11712 whole entry, looked up): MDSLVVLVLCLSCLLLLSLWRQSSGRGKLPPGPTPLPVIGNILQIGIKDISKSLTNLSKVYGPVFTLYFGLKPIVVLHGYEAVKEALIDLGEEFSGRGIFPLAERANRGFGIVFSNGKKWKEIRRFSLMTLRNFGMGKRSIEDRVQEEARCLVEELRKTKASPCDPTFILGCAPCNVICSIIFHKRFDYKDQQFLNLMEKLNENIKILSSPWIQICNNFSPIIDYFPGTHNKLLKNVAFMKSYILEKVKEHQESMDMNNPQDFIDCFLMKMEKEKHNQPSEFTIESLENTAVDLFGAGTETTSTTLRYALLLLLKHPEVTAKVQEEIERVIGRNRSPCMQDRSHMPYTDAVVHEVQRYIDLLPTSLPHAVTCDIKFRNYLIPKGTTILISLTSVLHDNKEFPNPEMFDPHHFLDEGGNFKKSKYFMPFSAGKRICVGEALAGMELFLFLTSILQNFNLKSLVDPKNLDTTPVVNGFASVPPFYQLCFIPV
(In general: In a reporter assay the amount or activity of a reporter protein is the signal.)
On to `COc1cc(C(=O)OC(COCCC(C)C)CN2CCOCC2)cc(OC)c1OC` (configuration not stated), for which the Potency is 3.09 µM (active).
The same measure, in the same setting: then `O=C(O)CNC(=O)c1ccc(CO)o1`, with “inactive”.
Consider `O=C(O)CNC(=O)c1ccccc1`, for which the Potency result was “inactive”.
Take `Nc1ccn([C@@H]2O[C@H](CO)[C@@H](O)C2(F)F)c(=O)n1`: the Potency result is “inactive”.
With `CN(C)CCN(C)CCN(C)C`, the Potency result is “inactive”.
Turning to `C[C@@H]1CCC[C@H](C)N1`, the Potency entry is “inactive”.
On to `Cc1ccc(-c2ncc(Cl)cc2-c2ccc(S(C)(=O)=O)cc2)cn1`, for which the Potency was 17.4 µM (active).
`CC(C)[C@H]1CC[C@@H](C)CC1=O`: the Potency entry is “inactive”.
As for `CCCC[N+](C)(CCCC)CCCC`, the Potency result is “inactive”.
As to `O=Cc1cccc(Br)c1`, the Potency is 40.9 µM (active).
Regarding `CN1C(C)(C)CC(O)CC1(C)C`, the Potency entry was “inactive”.
In the case of `c1ccc(CCc2ccccc2)cc1`, the Potency result is “inactive”.
`CC(C)C1CCC(O)CC1` (configuration not stated): the Potency result was “inactive”.
Regarding `CCCC(C)C(=O)OCC` (configuration not stated), the Potency entry was “inactive”.
Take `CCNS(=O)(=O)c1ccc(C)cc1`: the Potency entry is “inactive”.
Regarding `CC(N)C12CC3CC(CC(C3)C1)C2` (configuration not stated), the Potency entry was “inactive”.
Still for that read-out and setting: then `CCCCCCCCCCCCCCC(=O)O`, with “inactive”; and `O=S(=O)(O)c1cccc(S(=O)(=O)O)c1`, with “inactive”; and `CC(=O)N1C[C@H](O)C[C@H]1C(=O)O`, with “inactive”.
Regarding `NC(=O)N[C@@H](CCC(=O)O)C(=O)O`, the Potency entry was “inactive”.
As to `CCN[C@H]1C[C@H](C)S(=O)(=O)c2sc(S(N)(=O)=O)cc21`, the Potency result is “inactive”.
Still for that read-out and setting: then `CC(C)C(=O)OC(=O)C(C)C`, with “inactive”; and `CC(C)c1ccc2ncccc2c1`, with “inactive”.
As for `CC(=O)c1cnccn1`, the Potency entry is “inactive”.
Turning to `CN1CC(=O)N/C1=N/C(=O)Nc1cccc(Cl)c1`, the Potency result is “inactive”.
On to `CC(C)CC(C)(N)C#N` (configuration not stated), for which the Potency entry is “inactive”.
Regarding `CC1(C)OC[C@@H](COC(=O)CCc2ccc(OC[C@@H](O)CNCCNC(=O)N3CCOCC3)cc2)O1`, the Potency entry is “inactive”.
For the compound `CC1OC1C1CCC2(C)OC2C1` (configuration not stated), the Potency entry is “inactive”.
With `CC1=NS(=O)(=O)c2cc(Cl)ccc2N1`, the Potency entry was “inactive”.
With `CNCCO`, the Potency result was “inactive”.
For `C[C@H]1C[C@H]2[C@@H]3CCC4=CC(=O)C=C[C@]4(C)[C@H]3C(=O)C[C@]2(C)[C@@]1(O)C(=O)CO`, the Potency is 13.8 µM (active).
In the case of `COCCOC[C@H](CC1(C(=O)NC2CCC(C(=O)O)CC2)CCCC1)C(=O)Oc1ccc2c(c1)CCC2` (some centres not stated), the Potency entry was “inactive”.
Take `CC1=CCC(O)(C(C)C)CC1` (configuration not stated): the Potency result is “inactive”.
As to `CO[C@@]1(NC(=O)CSC[C@@H](N)C(=O)O)C(=O)N2C(C(=O)O)=C(CSc3nnnn3C)CS[C@@H]21`, the Potency result is “inactive”.
Regarding `CCC(C)(CCCC(C)C)OC(C)=O` (configuration not stated), the Potency result was “inactive”.
On to `CC(=O)Nc1ccc(OCC(O)CNC(C)C)cc1` (configuration not stated), for which the Potency result was “inactive”.
In the case of `CCCCCCCCCCOc1cc2c(=O)c(C(=O)OCC)c[nH]c2cc1OCC`, the activity change, negative = inhibition was 6.88% [at 10.5 µM].

For the origin of these results see PubChem BioAssay (Tox21).
